Compound activity (PubChem BioAssay)
Rows were chosen to be rich in hits. Some 1.3% of all compounds tested hit in one or more screens of this group.
LYPLA1 inh: LYPLA1 inhibitors, primary screen, counter-screen for PME1 inhibitor project, biochemical, fluorescence polarization, FP-Rh probe ABPP; recombinant LYPLA1; inhibition, % at 5.9 µM; actives 0.16% (n = 320,000); AID 2174, 2009;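 active = inhibition above the mean of all tested compounds plus 3 SD, set per campaign, cut at about 14% in these data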;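 also: inhibitors block serine hydrolase probe labeling of LYPLA1 so polarization falls; 0% = enzyme with DMSO and 100% = wells lacking LYPLA1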
PME-1 inh: PME-1 inhibitors via competitive probe labeling, primary screen, biochemical, fluorescence polarization, FP-Rh probe, HTS | Protein phosphatase methylesterase 1 (Homo sapiens), Q9Y570 | recombinant PME-1 | inhibition, % at 5.9 µM | actives 0.53% (n = 320,000) | AID 2130, 2009;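 active = inhibition above the campaign mean of all compounds plus 3 SD, cut at about 26% in these data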;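 also: competitive labeling of PME-1 active site by serine hydrolase directed probe; 0% = PME-1 with DMSO and 100% = wells lacking PME-1 enzyme; inhibitors block probe labeling so polarization falls and inhibition rises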
LYPLA2 inh: LYPLA2 inhibitors, primary screen, counter-screen for PME1 inhibitor project, biochemical, fluorescence polarization, FP-Rh probe ABPP. Acyl-protein thioesterase 2 (Homo sapiens), O95372. recombinant LYPLA2. inhibition, % at 5.9 µM. actives 0.38% (n = 320,000);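 active = inhibition above the screen-wide mean plus 3 SD, limit set per campaign, cut at about 26% in these data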;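 also: 0% = LYPLA2 with DMSO and 100% = wells lacking LYPLA2 enzyme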
PREPL inh: PREPL enzyme inhibitors, primary screen, biochemical, fluorescence polarization; recombinant PREPL, fluorescence polarization activity-based probe; Prolyl endopeptidase-like (Homo sapiens), Q4J6C6; actives 0.68% (n = 320,000); inhibition, % at 5.96 µM;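 also: 0% = enzyme with DMSO and 100% = wells lacking enzyme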
Target sequence (Q4J6C6 whole entry, looked up): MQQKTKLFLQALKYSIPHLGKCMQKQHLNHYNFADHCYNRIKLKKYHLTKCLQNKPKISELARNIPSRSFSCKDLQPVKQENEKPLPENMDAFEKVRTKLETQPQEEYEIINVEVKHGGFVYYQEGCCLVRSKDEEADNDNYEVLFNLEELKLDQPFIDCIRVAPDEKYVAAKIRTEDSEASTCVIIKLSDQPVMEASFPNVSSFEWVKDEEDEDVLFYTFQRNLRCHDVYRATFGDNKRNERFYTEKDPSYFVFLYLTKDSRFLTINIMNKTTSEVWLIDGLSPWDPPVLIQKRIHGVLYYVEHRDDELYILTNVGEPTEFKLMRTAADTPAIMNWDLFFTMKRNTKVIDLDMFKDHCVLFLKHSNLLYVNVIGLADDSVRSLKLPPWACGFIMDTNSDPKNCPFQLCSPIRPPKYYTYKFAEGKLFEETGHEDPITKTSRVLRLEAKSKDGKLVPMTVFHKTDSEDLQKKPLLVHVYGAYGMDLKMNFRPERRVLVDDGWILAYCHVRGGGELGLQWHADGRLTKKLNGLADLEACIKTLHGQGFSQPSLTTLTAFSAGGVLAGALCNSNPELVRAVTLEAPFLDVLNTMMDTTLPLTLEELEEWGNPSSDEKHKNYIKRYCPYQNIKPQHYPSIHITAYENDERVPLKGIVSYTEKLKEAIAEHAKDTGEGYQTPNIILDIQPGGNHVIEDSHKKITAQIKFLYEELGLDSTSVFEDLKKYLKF
Fam108B inh: mouse Fam108B serine hydrolase inhibitors, primary screen, counter-screen for RBBP9 inhibitor project, biochemical, fluorescence polarization; AID 1947, 2009; inhibition, % at 9.51 µM; recombinant Fam108B, FP-Rh probe fluorescence polarization; actives 0.33% (n = 300,000);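 active = inhibition above the screen mean inhibition plus 3 SD, computed separately per campaign, cut at about 18% in these data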;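 also: inhibitors lower polarization as less probe binds the enzyme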
PREPL confirm: human PREPL enzyme inhibitors, confirmation, biochemical, fluorescence polarization | AID 2803, 2010 | inhibition, % at 5.96 µM | actives 67% (n = 2,000) | recombinant PREPL, fluorescence polarization activity probe | shares compounds with PREPL inh;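 also: 0% = protein with DMSO and 100% = wells lacking protein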
* = called active by the depositor; . = no result shown. Rule as the data show it, unless noted: active = inhibition above about 43%; inactive = the rest.

SMILES	LYPLA1 inh	PME-1 inh	LYPLA2 inh	PREPL inh	Fam108B inh	PREPL confirm
COc1cc(/C=C2\C(=N)N3N=C(S(C)(=O)=O)SC3=NC2=O)ccc1OC(=O)c1ccco1	-1	-6	5	61*	1	85*
Cc1cccc(OCc2nnc(SCC(=O)NC3CCCC3)n2C)c1	-1	-1	-6	10	-1	.
CCOC(=O)N/N=C/c1cc(OC)c(O)c(OC)c1	-4	0	-2	4	4	.
CNC[C@@H]1Oc2ccc(NC(=O)Nc3cccc4ccccc34)cc2C(=O)N([C@@H](C)CO)C[C@@H]1C	.	.	.	50*	.	46*
Cc1cc(-c2csc(N)n2)c(C)n1-c1ccc(Cl)c(Cl)c1	2	0	3	20	-2	.
CS(=O)(=O)N1CCC(C(=O)Nc2cc(Cl)cc(Cl)c2)CC1	-5	0	1	8	3	.
CC(Sc1nnc(Nc2ccccc2)s1)C(=O)Nc1nc(-c2ccccc2)cs1 (configuration not stated)	-25	-21	-32	-14	-12	.
CCN(CC)CCCN1C=C2C(=O)C(C)(OC(=O)CCC(=O)OC)C(=O)C(Br)=C2C=C1c1ccc(OC)cc1 (configuration not stated)	-5	4	0	70*	7	60*
CN1c2ccsc2/C(=N/Nc2ccc(F)cc2)CS1(=O)=O	-1	13	4	57*	3	34
COc1ccc(CCN2C(=O)CC(Cc3ccccc3)C2=O)cc1OC (configuration not stated)	1	-8	7	-29	2	.
Cc1ccc(C)c(N2CCN(C(=S)Nc3ccc4nc(N5CCN(C)CC5)cc(C)c4c3)CC2)c1	2	0	1	53*	0	37
Cc1ccc(C)c(NC(=O)COC(=O)c2cccc3c2C(=O)c2ccccc2C3=O)c1	-3	89*	-3	60*	4	47*
Fc1ccc(CNc2ccc(N3CCN(Cc4ccccc4)CC3)cc2)cc1	-1	3	12	46*	3	40
O=C(O)c1ccccc1CSc1nnc2c(n1)[nH]c1ccccc12	1	-1	1	7	1	.
Cc1ccc(COC(=O)NCc2cccnc2)cc1	-4	-4	-7	0	2	.
COc1cc2cc3c(N)c(C(=O)NCc4ccco4)sc3nc2cc1OC	-4	47*	1	46*	17	57*
C[C@H]1CN([C@@H](C)CO)C(=O)Cc2cc(NC(=O)CCN3CCOCC3)ccc2O[C@@H]1CN(C)Cc1ccc(Oc2ccccc2)cc1	.	.	.	53*	.	54*
Cc1ccc2[nH]c(O)c(N=Nc3nc4ccccc4s3)c2c1	-3	9	-4	19	7	.
O=C(Nc1ccc(N2CCN(C(=O)c3ccccc3)CC2)cc1)c1cc2ccccc2o1	0	4	0	45*	4	36
N#C/C(=C\c1cccnc1)c1nc2ccccc2[nH]1	-2	5	-2	56*	1	13
CC(C)OC(=O)c1cc2c(ccn2-c2ccc(F)cc2)n1CC(=O)N1CCN(C(=O)c2ccco2)CC1	-2	-1	-2	47*	-1	48*
O=C(Cc1ccc(Cl)cc1)Nc1ccc(N2CCN(C(=O)c3ccco3)CC2)c(Cl)c1	-4	3	-1	54*	0	47*
O=c1[nH]c2ccc(NCc3ccccc3OCc3ccc(Cl)cc3)cc2[nH]1	3	9	7	72*	4	73*
Cc1noc(C)c1C(=O)NC1=NCCS1	1	-4	-7	5	-6	.
